The list is not random: actives were taken first. Their share in the collection is about 9.2%.
Rab9 promoter act: qHTS Assay for Rab9 Promoter Activators. 320,000 tested, 2.8% active. Potency, µM (series often up to 9.22 µM), actives largely listed as activators. Huh7 Rab9 promoter-luciferase reporter, luminescence, 24 h; further: nearly all actives have a fitted effect of over 60% in size
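Cells were plated at 1500 per well in reduced-serum medium with 10% FBS and left 2 h. Compound in DMSO was then added for 24 h at 37 °C. Reporter signal was read by luminescence after 10 min with luciferase detection reagent.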
SMN2 splice enh: qHTS Assay for Enhancers of SMN2 Splice Variant Expression | HEK293 SMN2-luciferase splicing reporter, luminescence, 30-36 h | Potency, µM (doses to about 46.1 µM), most hits filed as activators | 210,000 tested, 2.8% active | AID 1458, 2008; further: nearly all actives have a fitted effect of over 55% in size
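qHTS luciferase splicing reporter: luminescence rises when SMN2 exon 7 is included in transfected HEK293 cells. Compound exposure lasted 30-36 h at 37C, with 4.5 mM final sodium butyrate as control, followed by a ONE-Glo read.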
ELG1 genotox: qHTS screen for small molecules that induce genotoxicity in human embryonic kidney (HEK293T) cells expressing luciferase-tagged ELG1. HEK293T ELG1-luciferase reporter, luminescence, 16 h. Potency, µM (titrated, usually from 46 µM), actives largely listed as activators. 330,000 tested, 1.3% active; further: nearly all actives have a fitted effect of over 60% in size
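HEK293T cells expressing luciferase-tagged ELG1 were exposed to compound or DMSO vehicle for 16 hr at 37 °C and 5% CO2. Luciferase activity was then measured with ONE-Glo after 30 min at room temperature.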
FLuc modulator: qHTS profiling assay for firefly luciferase inhibitor/activator using purifed enzyme and Km concentrations of substrates (counterscreen for miR-21 project) | Luciferin 4-monooxygenase (Photinus pyralis), P08659 | purified FLuc, Km substrates, luminescence inhibition | Potency, µM (top dose mostly 57.5 µM), actives largely listed as inhibitors | 360,000 tested, 6.9% active | AID 588342, 2011; further: nearly all actives have a fitted effect of over 55% in size
Target sequence (P08659 whole entry, looked up): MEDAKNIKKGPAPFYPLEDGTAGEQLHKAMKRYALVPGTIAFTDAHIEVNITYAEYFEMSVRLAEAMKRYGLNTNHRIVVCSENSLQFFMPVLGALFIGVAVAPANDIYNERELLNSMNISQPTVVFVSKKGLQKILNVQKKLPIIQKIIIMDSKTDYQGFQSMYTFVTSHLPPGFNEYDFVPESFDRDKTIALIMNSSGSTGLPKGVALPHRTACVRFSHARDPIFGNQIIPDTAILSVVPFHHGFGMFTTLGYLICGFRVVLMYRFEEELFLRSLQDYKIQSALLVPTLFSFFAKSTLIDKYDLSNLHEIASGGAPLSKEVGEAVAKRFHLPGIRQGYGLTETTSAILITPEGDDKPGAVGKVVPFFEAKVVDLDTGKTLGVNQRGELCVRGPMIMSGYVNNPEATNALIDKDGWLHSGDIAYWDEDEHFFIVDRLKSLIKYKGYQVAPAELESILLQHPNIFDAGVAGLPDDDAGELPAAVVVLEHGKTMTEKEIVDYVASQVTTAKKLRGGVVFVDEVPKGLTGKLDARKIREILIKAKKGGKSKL
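Purified P. pyralis luciferase (10nM final) with 10uM D-luciferin and 10uM ATP (Km levels) in 50mM Tris acetate pH 7.5, 10mM Mg acetate, 0.01% Tween-20, 0.05% BSA; qHTS 6-point titration, ~60 µM downward; luminescence read.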
ELG1 DNA repair: qHTS screen for small molecules that inhibit ELG1-dependent DNA repair in human embryonic kidney (HEK293T) cells expressing luciferase-tagged ELG1. Potency, µM (series often up to 46.1 µM), most hits filed as inhibitors. 330,000 tested, 2.3% active. HEK293T ELG1-luciferase reporter, luminescence, 16 h; DNA damage induced by 5-fluorouridine. AID 504467, 2011; further: nearly all actives have a fitted effect of over 55% in size
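HEK293T cells expressing luciferase-tagged ELG1 (2,000/well) received 5-Fluorouridine plus compound or DMSO for 16 hr at 37 °C. Luciferase was read by ONE-Glo luminescence after 30 min at room temperature.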
NPC1 promoter act: qHTS Assay for NPC1 Promoter Activators; Huh7 NPC1 promoter luciferase reporter, 24 h; Potency, µM (highest dose often 9.22 µM), usual class: activators; 320,000 tested, 2.4% active; further: nearly all actives have a fitted effect of over 60% in size
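Luminescence from an NPC1 promoter-driven luciferase reporter in stably transfected Huh7 cells was measured after 24 h compound treatment at 37 °C, followed by 10 min ambient incubation with luciferase detection reagent.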
Numbers stand for hits; . = inactive; ? = inconclusive; / = not tested or not shown. The call rests on the fitted dose curve; in most records, active means well fitted curve in the direction sought with a large enough effect; inconclusive means small, poorly fitted or top-dose-only effect, or another doubt; inactive means no such curve, though single readings can be large; an effect the other way counts as inactive or inconclusive.

SMILES	Rab9 promoter act	SMN2 splice enh	ELG1 genotox	FLuc modulator	ELG1 DNA repair	NPC1 promoter act
O=C(CCN1C(=O)S/C(=C\c2ccc(F)cc2)C1=O)Nc1ccc(C(=O)O)c(O)c1	.	/	.	2.1µM	?	?
CC(=O)c1ccc(NC(=O)CCCN2C(=O)/C(=C/C(C)=C/c3ccccc3)SC2=S)cc1	.	.	.	.	.	.
O=C(NCCNC(=O)c1ccccc1Br)c1ccccc1Br	.	/	.	.	.	.
CC(C)c1ccc(NC(=O)CCNS(=O)(=O)c2ccc3c(c2)CCCC(=O)N3)cc1	/	/	/	.	/	/
COc1ccccc1CN1CC[C@@]2(CCCN(C(=O)c3ccncc3)C2)C1	/	.	/	/	/	/
COc1ccc(Nc2nc(C(=O)N3CCc4ccccc4C3)cs2)cc1	.	/	.	.	.	.
CC(=O)c1ccc(-c2ccc(C(=O)Nc3nc(-c4ccccn4)cs3)o2)cc1	/	/	.	/	18.3µM	/
CC(C)CN1C(=O)c2ccc(NC(=O)c3ccccc3F)cc2C1=O	?	.	?	12µM	?	.
CC(=O)c1ccc(-c2nnc(CCC(=O)N3CCCC(C(=O)CC(C)C)C3)o2)s1 (stereo not given)	3.5µM	/	?	19µM	?	4.5µM
N[C@@H](C(=O)O)[C@@H](CC(=O)O)c1ccc(Cl)cc1	/	.	/	/	/	/
CC(C)(CC(=O)NCc1ccc(Cl)cc1Cl)CC1=NS(=O)(=O)c2ccccc2N1	/	/	/	.	/	/
COC(=O)c1ccc(CSc2nc(N)cc(N)n2)cc1	.	.	15µM	?	?	.
CCC(C)(C)NC(=O)CCCSc1nc2ccccc2s1	?	?	.	24µM	.	?
CCN(CC)C(=O)c1sc2c(c1C)c(=O)n(CCc1ccccc1)c(=O)n2Cc1cc(C)ccc1C	/	/	/	.	/	/
C/C(CC(=O)Nc1ccc2c(c1)OCCO2)=N\NC(=O)c1ccccc1Cl	.	/	?	.	?	.
COc1ccc(-c2csc(NC(=O)c3cccc(N4C(=O)CCC4=O)c3)n2)cc1C	.	/	.	11µM	.	.
CC(O)CNc1nc2sc3c(c2c(=O)n1CCc1ccccc1)CCCCC3 (stereo not given)	.	.	.	?	.	.
O=C(COC(=O)c1ccccc1Br)Nc1cccnc1Cl	/	/	.	/	.	/
O=C(Nc1ccc(C(=O)N2CCCCC2)cc1)Nc1cccc(Cl)c1	3.16µM	/	.	10.7µM	?	3.98µM
O=C(N/N=C/c1cccs1)c1cc(-c2ccncc2)nc2ccccc12	.	.	.	?	.	.
Cc1ccccc1-c1nnc(SCc2ccc(F)cc2)o1	.	.	?	15.1µM	?	?
CCCN(CC(=O)Nc1ccccc1C)C(=O)/C=C/c1cccs1	.	.	.	.	.	.
Cc1cccc(N=Nc2c(N)n[nH]c2N)c1	.	/	.	?	?	.
CC(C)(C)C(=O)CSc1nc2ncc(Br)cc2[nH]1	.	/	.	19µM	.	.
COc1ccc(C(=O)Nc2ccc3c(c2)OCCO3)cc1Br	1.3µM	/	?	1.5µM	?	1µM
SMILES	Rab9 promoter act	SMN2 splice enh	ELG1 genotox	FLuc modulator	ELG1 DNA repair	NPC1 promoter act
Cc1cccc(NC(=O)c2cc(-c3cc(C)cc(C)c3O)n[nH]2)c1	.	/	.	?	.	.
Cc1ccc(NC(=O)c2sc3ccccc3c2Cl)cc1	/	8.91µM	/	1.2µM	/	/
COc1ccc(NC(=O)c2ccc(=O)[nH]c2)cc1S(=O)(=O)N1CCOCC1	.	/	.	.	.	.
Cc1nc2c(ccc3nc(NC(=O)C4CC4)sc32)s1	.	.	.	13µM	.	?
CC(=O)c1ccc(NC(=O)CN2CCCC2)cc1	.	/	?	?	?	?
Cn1c(/C=C/c2ccccc2)nc2ccccc21	?	/	?	0.135µM	?	0.562µM
S=C(NCc1cccnc1)Nc1ccc(Oc2ccc(Cl)cc2)cc1	.	/	.	.	10µM	.
COc1ccc(C(=O)c2ccc([N+](=O)[O-])cc2Cl)cc1	.	.	.	.	.	.
C/C(CC(=O)Nc1ccc(C)c(Cl)c1)=N\NC(=O)c1cccc(O)c1	.	/	.	.	.	.
CCOc1ccc(CNc2nc3ccccc3n2C)cc1	2µM	/	?	12µM	?	3.16µM
Cc1nn(-c2ccccc2)c(C)c1/C=N/NC(=O)c1cc(-c2ccc(Br)s2)[nH]n1	.	.	.	?	8.2µM	.
CS(=O)(=O)c1ccc2nc(NC(=O)Nc3ccccc3F)sc2c1	1.1µM	/	?	0.54µM	?	0.32µM
COc1ccccc1CN1CC2(CCN(C(=O)c3cc(C(F)(F)F)cc(C(F)(F)F)c3)CC2)C1	/	.	/	/	/	/
COc1cccc(C(=O)Nc2ccncc2)c1OC	.	/	.	.	.	.
CC(=O)NC(c1ccco1)c1cc(Cl)c2ccc(N3CCCCC3)nc2c1O (stereo not given)	.	/	/	?	/	.
COc1cc(/C=N/N=C2/NC(=O)C(Cc3ccc(F)cc3)S2)ccc1O (stereo not given)	.	.	?	2.7µM	?	.
O=C(Oc1ccc(-c2cnc3ccccc3n2)cc1)c1ccco1	?	?	16.4µM	0.269µM	?	?
Cc1cc2ccccc2n1CCNC(=O)c1ccccc1	?	.	.	21.3µM	?	?
O=C(c1ccc(Br)cc1)N1CCC(C(=O)N2CCN(c3ccccc3)CC2)CC1	.	/	.	.	?	.
COc1cccc(-c2csc(N3CCN(C(=O)C4CCCCC4)CC3)n2)c1	.	.	.	.	?	.
CCCCn1c(N)c(N(CC(C)C)C(=O)C2CCN(S(=O)(=O)c3ccc(C)cc3)CC2)c(=O)[nH]c1=O	.	/	.	.	.	.
CC(=O)n1nc(-c2ccc(C)cc2)nc1NCc1ccco1	3.55µM	?	?	.	?	2.51µM
CCc1ccc(NC(=O)c2cnn(-c3ccccc3)c2C2CCNCC2)cc1	.	.	.	.	.	.
Cc1ccc(CN2CCC(=O)N2)cc1	.	/	.	.	.	.
Cc1cccc(C2c3[nH]c4ccccc4c3CCN2C(=O)Cc2nc(-c3ccccc3)n[nH]2)n1 (stereo not given)	.	/	.	.	18µM	.

Screening results (PubChem BioAssay)
